# Bioassay records deposited in PubChem by Sanford-Burnham Center for Chemical Genomics.
# SENP6 inh = inhibitors of human SENP6 protease | Q9GZR1 | AID 2599 | Recombinant SENP6 catalytic domain, aminoluciferin luminescence | inhibition, % at 10 µM | 1.8% of 330,000 active;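 active means inhibition above about 50% at the single tested dose, limit read from the data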;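 further: plate controls were DMSO wells with enzyme for no effect and DMSO wells lacking enzyme for full effect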
# Target sequence (Q9GZR1 628-1112 limits assumed): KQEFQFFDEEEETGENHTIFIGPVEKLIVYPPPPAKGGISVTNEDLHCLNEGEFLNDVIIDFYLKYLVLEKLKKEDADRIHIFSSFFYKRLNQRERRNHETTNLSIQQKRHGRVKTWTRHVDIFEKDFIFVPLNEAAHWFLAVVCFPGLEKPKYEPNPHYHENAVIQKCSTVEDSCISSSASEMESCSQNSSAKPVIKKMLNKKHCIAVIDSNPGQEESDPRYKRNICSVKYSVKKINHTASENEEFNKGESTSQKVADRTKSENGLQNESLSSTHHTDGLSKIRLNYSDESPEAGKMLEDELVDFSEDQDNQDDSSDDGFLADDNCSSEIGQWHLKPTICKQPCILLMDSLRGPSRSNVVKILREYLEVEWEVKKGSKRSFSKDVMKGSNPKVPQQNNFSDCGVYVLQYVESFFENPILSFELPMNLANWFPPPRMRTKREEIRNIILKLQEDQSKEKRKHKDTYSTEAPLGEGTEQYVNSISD
# TRAIL sens C8 = sensitizes caspase-8 expressing cells to TRAIL; AID 624354; inhibition (viability loss, TRAIL sensitization), % at 10 µM; 1% of 360,000 active; NB7+C8 cells + TRAIL, ATPlite viability luminescence;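 active means compounds causing at least 50% loss of cell viability in the single-dose screen, relative to plate controls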
# PPC-1+TRAIL kill = PPC-1 cancer cell killing with TRAIL present; cell killing (% activity), % at 4 µM or 5 µM; PPC-1 cells + TRAIL, ATPLite viability luminescence; 0.41% of 220,000 active;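 active means cell killing above 50% in the first pass at 4 µM, then a duplicate retest at 5 µM averaging 50% or more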;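 further: plate controls were cells with TRAIL plus DMSO for no effect and medium-only wells lacking cells for full effect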
# SENP8 block-1 = blocks the human protease SENP8; Q96LD8; purified SENP8, Z-RLRGG-aminoluciferin cleavage, luminescence; inhibition, % at 10 µM; 1.2% of 330,000 active; in the data active means inhibition above about 50%
# SENP8 block-2 = inhibitors of human SENP8 protease; Q96LD8; recombinant SENP8, Nedd8 substrate fluorescence; inhibition, % at 20 µM; 0.64% of 360,000 active; AID 602440; in the data active means inhibition mostly above about 40%, no sharp cut-off; inactive means mostly below about 27%
# SENP7 inh = blocks the human protease SENP7. Q9BQF6. recombinant SENP7, Z-RLRGG-aminoluciferin luminescence, 40 min. inhibition, % at 5 µM. 1.5% of 330,000 active;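 active means inhibition above about 50% at the single test dose, limit read from the data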;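 further: plate controls were DMSO with enzyme for no effect and no enzyme buffer wells for full effect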
# Starred values were filed as active, the others as inactive; i = inactive; / = no result given. In the library only some 3% were active in any assay of this set; here they are far more common.
SMILES,SENP6 inh,TRAIL sens C8,PPC-1+TRAIL kill,SENP8 block-1,SENP8 block-2,SENP7 inh
CC(=O)c1ccc(NC(=O)N2C[C@H]3C[C@@H](C2)c2cccc(=O)n2C3)cc1,5,3,/,7,24,-9
CN(C)c1ccc(/C=C/[N+](=O)[O-])cc1,1,17,9,2,21,8
CN(C)Cc1c[nH]c2cc([N+](=O)[O-])ccc12,/,-4,/,/,14,/
CCC(C)C1NC(=O)C(NC(=O)C(CC(C)C)N(C)C(=O)C2CCCN2C(=O)C(C)O)C(C)OC(=O)C(Cc2ccc(OC)cc2)N(C)C(=O)C2CCCN2C(=O)C(CC(C)C)NC(=O)[C@H](C)C(=O)[C@H](C(C)C)OC(=O)CC1O (stereo not given in full),/,82*,/,/,23,/
CC(=O)OC(C)(C)/C=C/C(=O)[C@](C)(O)[C@H]1[C@H](O)C[C@@]2(C)[C@@H]3CC=C4[C@H](C[C@H](O)C(=O)C4(C)C)[C@]3(C)C(=O)C[C@]12C,/,32,50*,/,16,/
Nc1c(C(=O)NC2CCCC2)c2nc3ccccc3nc2n1CC1CCCO1 (stereo not given),92*,-2,1,93*,i,90*
COc1ccc(-c2cc(C(=O)N3CCC4(CC3)OCCO4)c3ccccc3n2)cc1,-5,42,/,-15,-371,0
O=[N+]([O-])/C=C/c1c(Cl)cccc1Cl,/,71*,/,/,7,/
O=C1C2CCCN2C(c2ccccc2)N1c1ccccn1 (stereo not given),-10,-33,-23,-5,9,-13
COC1C(O)C(C)OC(OC2CCC3(C)C(CCC4C3C(O)CC3(C)C(C5=CC(=O)OC5)CCC43O)C2)C1O (stereo not given),/,68*,/,/,12,/
CCOC(=O)[C@]12Cc3c(cc(OC)c(OC)c3OC)[C@H]1N(C1CCCCC1)C(=O)c1ccccc12,/,90*,/,/,5,/
Cc1c(N=Nc2c(O)[nH]c(=S)[nH]c2=O)c(=O)n(-c2ccccc2)n1C,3,7,18,-5,22,10
CCCC[n+]1cc(/N=C(\[O-])OC)on1,-8,6,25,-9,4,-6
CCCCn1c(=O)c(C(=O)Nc2ccccc2C)c(O)c2ccccc21,-5,-18,/,-1,-22,4
CC(C)CCn1c(=O)c(C(=O)Nc2ccccc2S(N)(=O)=O)c(O)c2ccccc21,8,52*,12,7,-89,3
Cc1ccc(NC(=O)CN2C(=O)CN=C(c3ccccc3)c3cc(Cl)ccc32)cc1,-7,57*,10,5,4,1
O=[N+]([O-])c1ccc(NC2CCCC2)c2ccncc12,40,3,/,15,47*,19
CCn1nc(-c2cccs2)nc2c(=O)n(C)c(=O)nc1-2,/,95*,39,/,80*,/
C[N+]1(C)C2CC(OC(=O)[C@H](CO)c3ccccc3)CC1C1OC12 (stereo not given in full),-12,1,/,-5,5,2
COc1c(C=C2C(=O)NC(=O)NC2=O)c(CCN(C)C(=O)c2ccccc2)cc2c1OCO2,-14,5,/,-12,44*,4
CC1CN(O)C2CCc3nonc3C12O (stereo not given),-5,-18,27,0,18,5
COc1ccc(-n2nnnc2C(CCc2ccccc2)N2CCC(n3c(=O)[nH]c4ccccc43)CC2)cc1 (stereo not given),/,90*,/,/,35,/
COc1cc([N+](=O)[O-])c2ncccc2c1[N+](=O)[O-],/,8,/,/,30,/
CC1CCOC(=O)C=CC=CC(=O)OC2CC3OC4C5OC5(C)C(O)CC4(COC(=O)C1O)C2(C)C31CO1 (stereo not given),/,69*,/,/,20,/
CC1=CC2OC3CC4OC(=O)C=CC=CC(C(C)O)OCC(O)C5(C)OC5C(=O)OCC2(CC1O)C4(C)C31CO1 (stereo not given),/,67*,/,/,5,/
SMILES,SENP6 inh,TRAIL sens C8,PPC-1+TRAIL kill,SENP8 block-1,SENP8 block-2,SENP7 inh
COc1ccc(-n2c(/C=C/c3ccc(O)cc3)nc3ccccc3c2=O)cc1,-3,-6,/,-9,-211,-16
O=c1cccc2n1CC1CC2CN(S(=O)(=O)c2cc(Cl)ccc2Cl)C1 (stereo not given),-5,-12,/,0,7,-1
C[C@]12CCC3C(CC[C@H]4C[C@@H](O)CC[C@]34C)[C@H]1C=CC2=O (stereo not given in full),-7,-6,/,1,9,2
C=C(C)CSc1nnc([C@@H](N)Cc2c[nH]c3ccccc23)o1,5,-10,-3,4,4,-6
c1ccc2c(c1)CSc1ccccc1C2C1=NCCN1 (stereo not given),5,8,12,2,26,3
CCOC(=O)[C@]12Cc3ccc(C)cc3[C@H]1N(C1CCCCC1)C(=O)c1ccccc12,/,86*,/,/,3,/
O=C(C[N+]12CCC(CC1)C(CO)C2)c1ccc(Br)cc1 (stereo not given),16,8,/,2,12,7
COC1CC2C=C(C)C=CC=CC(=O)NC(c3ccccc3)CC=CCCC(O)CC(=O)C2=C1O (stereo not given),/,97*,/,/,-10,/
CC(=O)OC(C)(C)/C=C/C(=O)C(C)(O)C1[C@H](O)C[C@@]2(C)C3CC=C4C(CC[C@@H](O)C4(C)C)[C@]3(CO)C(=O)C[C@]12C (stereo not given in full),-10,53*,/,6,22,-2
COc1ccc(CC2NCC(O)C2OC(C)=O)cc1 (stereo not given),/,85*,/,/,29,/
CC1=CC2OC3CC4OC(=O)C=CC=CC(C(C)O)OCC(O)C(C)CC(=O)OCC2(CC1O)C4(C)C31CO1 (stereo not given),/,69*,/,/,-9,/
Cn1c(O)c(Cc2ccc(OCc3ccccc3)cc2)c(=O)n(C)c1=O,-9,10,/,-13,15,-9
CC1Oc2cc3c(-c4c(O)cc(O)c5c(O)c6c(cc45)OC(C)C(C)C6=O)c(O)cc(O)c3c(O)c2C(=O)C1C (stereo not given),28,49,13,7,89*,16
Brc1ccc2c(c1)C(OC1CN3CCC1CC3)c1ccccc1CS2 (stereo not given),-21,6,82*,-6,19,-10
CCN(CC)C(=O)c1ccc(NC(=O)c2cccc(C(F)(F)F)c2)cc1,-12,2,-4,-13,14,-9
O=C(Cc1ccccc1F)N1CCN(CC(=O)N2CCCC2)CC1,9,-2,/,0,1,2
C=CC1CN2CCC1CC2[C@@H](OC(=O)c1ccc(OC)cc1)c1ccnc2ccccc12 (stereo not given in full),-20,0,54*,-15,11,-10
CC1(C)CCCN1CCC(C(N)=O)(c1ccccc1)c1ccccc1,/,-19,/,/,20,/
CC1(C)C(=O)CC[C@@]2(C)C1=CCC1C2CC[C@]2(C)C(=O)CCC12 (stereo not given in full),-15,8,/,-17,13,-10
